Molecules are shown by their SMILES. Hit rate of the full screen: of about 640,000 compounds, about 9,300 (1.5%) were called active. Rule as the data show it: active = inhibition above about 32%; inactive = the rest. Shown is part of a subset that was picked to be rich in actives.

This is an account of results in PubChem BioAssay AID1259422 (The Scripps Research Institute Molecular Screening Center, 2018).

A short description of the assay: TEAD-YAP interaction inhibition, primary screen, TEAD-YAP interaction inhibitor project, luminescence, HEK-TIYL cells (AID 1259422).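 Also: 0% = median of test compound wells and 100% = reference inhibitor wells.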 The conditions noted are these: TEAD-Gal4/YAP UAS-luciferase luminescence, at 9.12 µM, active compounds read high.
With `Cc1nn(C(=O)N(C)c2ccccc2)c(C)c1Br`, the inhibition (in general, the change of the read-out against control, counted positive when it falls) is 5% (inactive).
On to `CS(=O)(=O)c1ccc(NCc2ccco2)cc1`, for which the inhibition is -0.14% (inactive).
Regarding `COc1cc2cc(C)c3nnc(SCC(=O)NC(C)(C)C)n3c2cc1OC`, the inhibition was -7.33% (inactive).
The same measure for `COc1ccccc1N1CCN(c2c(-c3ccc(Cl)cc3)c(=O)c2=O)CC1`: 70.2% (active); for `COC(=O)C1=C(C)N=c2s/c(=C/c3ccc(N(C)C)cc3)c(=O)n2C1c1ccccc1Cl` (stereo not given): -14.2% (inactive).
Turning to `COc1cccc(N2CCN(CC(=O)Nc3ccccc3C(N)=O)CC2)c1`, the inhibition is 91.2% (active).
Consider `O=C(N/N=C/c1ccc(O)c([N+](=O)[O-])c1)c1ccc2c(c1)OCO2`, for which the inhibition is -20.5% (inactive).
Next, `O=S(=O)(Nc1cccc2cccnc12)c1ccc(S(=O)(=O)N2CCCCC2)cc1`: 23.6% (inactive); `COc1ccc(-c2nc3ncnc(NCCN4CCOCC4)c3[nH]2)cc1`: -0.6% (inactive).
As for `O=C(COc1ccccc1)N1CCN(c2ccccc2F)CC1`, the inhibition was 0.47% (inactive).
`COc1c(C)cccc1C1=N/C(=C\c2cccc([N+](=O)[O-])c2)C(=O)O1`: the inhibition is 9.8% (inactive).
In the case of `Cc1ccc(NC(=O)CSC2=C(C#N)C(c3ccc(F)cc3)CC(=O)N2)cc1` (stereo not given), the inhibition is 11.8% (inactive).
As for `CCOC(=O)C1=CN(Cc2ccc(F)cc2)C=C(C(=O)OCC)C1c1ccc(Cl)cc1`, the inhibition was 1.74% (inactive).
For `CCCn1c(=S)[nH]c2cc(C(=O)NCCN(CC)CC)ccc2c1=O`, the inhibition was 12.2% (inactive).
Take `COc1cccc(NC(=O)CSc2nnc(-c3ccc(F)cc3)c(-c3ccc(F)cc3)n2)c1`: the inhibition was 16.5% (inactive).
As for `OCCNc1ncnc2nc(-c3ccccc3)[nH]c12`, the inhibition is 6.88% (inactive).
Regarding `Cc1c(/C=N\NC(=O)c2cc3ccccc3o2)c2ccccc2n1C`, the inhibition was 49.3% (active).
`O=C(Nc1ccc([N+](=O)[O-])cc1Cl)c1ccccc1Br`: the inhibition is 12.3% (inactive).
For the compound `COC(=O)c1cc2occc2n1CC(=O)N(C)c1ccccc1`, the inhibition is 4.95% (inactive).
Turning to `COC(=O)c1ccccc1Nc1c(-c2ccc(C)c(C)c2)c(=O)c1=O`, the inhibition was 5.02% (inactive).
Turning to `C=CCn1c(=S)[nH]c2sc(-c3ccccc3)cc2c1=O`, the inhibition is -58.7% (inactive).
For the compound `Cc1c(C(=O)N2CCN(Cc3ccc4c(c3)OCO4)CC2)sc2ncn(CC(=O)Nc3cccc(C(F)(F)F)c3)c(=O)c12`, the inhibition was -1.1% (inactive).
Next, `CCOC(=O)/C(N=Nc1ccc2c(c1)OCCO2)=C(/O)c1ccc([N+](=O)[O-])cc1`: 88.1% (active); `Cc1cc(NC(=O)COc2ccccc2Br)no1`: -74.2% (inactive).
For `CCOC(=O)c1ccccc1NC(=O)/C=C/c1ccc(OC)cc1`, the inhibition was 4.72% (inactive).
As for `Cc1cc(C)n(CCc2nc(-c3ccc(Cl)cc3)cs2)n1`, the inhibition is -9.3% (inactive).
The same measure for `CCOC(=O)c1ccc(CN(Cc2ccc(Br)cc2)S(=O)(=O)c2cc(Cl)cc(Cl)c2)cc1`: 11.6% (inactive).
`Cc1ccc(S(=O)(=O)Oc2ccc(Br)cc2C=O)cc1`: the inhibition was 31.9% (active).
In the case of `COc1cccc(C(=O)NC(=S)Nc2cccc(C(=O)O)c2)c1`, the inhibition was 30.7% (inactive).
Consider `CCN(Cc1ccccc1)Cc1ccc([N+](=O)[O-])cc1`, for which the inhibition was 10.2% (inactive).
